Screen size: about 5,500 compounds; about 2,000 (36%) were called active. Not shown: some 18% with an inconclusive outcome. This is one part of the list. Values without a mark were called inactive. Rule as the data show it: active = normalized growth mostly below about 0.91 (no sharp cut-off); inconclusive = no clear call, values can overlap the other calls; inactive = mostly above about 0.92.
Experiment: chemical genetic growth profiling, strain panel (AID 1159580);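 also: tested at 20 µM; growth read once vehicle control cultures reached saturation at 30 °C; 1 = growth at the plate median or of vehicle wells; lower values mean less growth of the strain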
Details: growth OD
[1] = S. cerevisiae deletion strains, locus YAL013W, strain DEP1, hits give low values
[2] = S. cerevisiae deletion strains, locus YBR229C, strain ROT2, hits give low values
[3] = S. cerevisiae deletion strains, locus YCL061C, strain MRC1, hits give low values
[4] = S. cerevisiae deletion strains, locus YDL101C, strain DUN1, hits give low values
[5] = S. cerevisiae deletion strains, locus YDR150W, strain NUM1, hits give low values
[6] = S. cerevisiae deletion strains, locus YEL061C, strain CIN8, hits give low values
[7] = S. cerevisiae deletion strains, locus YGR078C, strain PAC10, hits give low values
[8] = S. cerevisiae deletion strains, locus YGR229C, strain SMI1, hits give low values
[9] = S. cerevisiae deletion strains, locus YHR030C, strain SLT2, hits give low values
[10] = S. cerevisiae deletion strains, locus YHR087W, strain rtc3, hits give low values
[11] = S. cerevisiae deletion strains, locus YJR043C, strain POL32, hits give low values
[12] = S. cerevisiae deletion strains, locus YJR075W, strain HOC1, hits give low values
[13] = S. cerevisiae deletion strains, locus YKL190W, strain CNB1, hits give low values
[14] = S. cerevisiae deletion strains, locus YLR039C, strain RIC1, hits give low values
[15] = S. cerevisiae deletion strains, locus YLR058C, strain SHM2 (second series), hits give low values
[16] = S. cerevisiae deletion strains, locus YLR085C, strain ARP6, hits give low values
[17] = S. cerevisiae deletion strains, locus YLR262C, strain YPT6, hits give low values
[18] = S. cerevisiae deletion strains, locus YML094W, strain GIM5, hits give low values
[19] = S. cerevisiae deletion strains, locus YMR219W, strain ESC1, hits give low values
[20] = S. cerevisiae deletion strains, locus YMR263W, strain SAP30, hits give low values
[21] = S. cerevisiae deletion strains, locus YNL128W, strain TEP1, hits give low values
[22] = S. cerevisiae deletion strains, locus YNL153C, strain GIM3, hits give low values
[23] = S. cerevisiae deletion strains, locus YNL298W, strain CLA4 (second series), hits give low values
[24] = S. cerevisiae deletion strains, locus YNL322C, strain KRE1, hits give low values
[25] = S. cerevisiae deletion strains, locus YNR030W, strain Alg12, hits give low values
[26] = S. cerevisiae deletion strains, locus YPL055C, strain LGE1, hits give low values
[27] = S. cerevisiae deletion strains, locus YPL241C, strain CIN2, hits give low values
[28] = S. cerevisiae deletion strains, locus YPR135W, strain CTF4, hits give low values

Cc1cc(C)c(C(=O)NCCNc2ccc(C(F)(F)F)cc2[N+](=O)[O-])c(C)c1
normalized growth [1]: 0.97 | normalized growth [2]: 0.951 | normalized growth [3]: 0.966 | normalized growth [4]: 0.98 | normalized growth (S. cerevisiae deletion strains, locus YDL134C, strain PPH21, hits give low values): 0.971 | normalized growth [5]: 0.9 | normalized growth [6]: 0.862 (active) | normalized growth [7]: 0.953 | normalized growth [8]: 1 | normalized growth [9]: 0.259 (active) | normalized growth [10]: 0.89 (active) | normalized growth (S. cerevisiae deletion strains, locus YJL187C, strain SWE1, hits give low values): 0.978 | normalized growth [11]: 0.968 | normalized growth [12]: 0.895 | normalized growth [13]: 0.794 (active) | normalized growth [14]: 0.473 (active) | normalized growth [15]: 0.996 | normalized growth [16]: 0.331 (active) | normalized growth [17]: 0.58 (active) | normalized growth [18]: 0.817 (active) | normalized growth [19]: 0.98 | normalized growth [20]: 0.96 | normalized growth [21]: 0.957 | normalized growth [22]: 0.964 | normalized growth [23]: 0.785 (active) | normalized growth [24]: 0.986 | normalized growth [25]: 0.652 (active) | normalized growth [26]: 0.687 (active) | normalized growth [27]: 0.846 (active) | normalized growth [28]: 0.55 (active) | normalized growth (S. cerevisiae strains, strain wild type, hits give low values): 0.916

CC(O)CNc1ccc(C(F)(F)F)cc1[N+](=O)[O-] (stereo unspecified)
normalized growth [1]: 1.01 | normalized growth [2]: 1.01 | normalized growth [3]: 1.03 | normalized growth [4]: 1.03 | normalized growth [5]: 1.04 | normalized growth [6]: 0.997 | normalized growth [7]: 1.02 | normalized growth [8]: 0.993 | normalized growth [9]: 0.987 | normalized growth [10]: 1 | normalized growth [11]: 1.02 | normalized growth [12]: 1.04 | normalized growth [13]: 1.02 | normalized growth [14]: 1.08 | normalized growth [15]: 0.998 | normalized growth [16]: 0.989 | normalized growth [17]: 0.985 | normalized growth [18]: 0.947 | normalized growth [19]: 1 | normalized growth [20]: 1.02 | normalized growth (S. cerevisiae deletion strains, locus YMR307W, strain GAS1, hits give low values): 1.03 | normalized growth [21]: 1.02 | normalized growth [22]: 0.998 | normalized growth [23]: 1.05 | normalized growth [24]: 1 | normalized growth [25]: 0.999 | normalized growth [26]: 0.966 | normalized growth [27]: 1.01 | normalized growth [28]: 1.01

Cc1c(C(=O)NCCNc2ccc(C(F)(F)F)cc2[N+](=O)[O-])cnn1-c1ccc(F)cc1
normalized growth (S. cerevisiae deletion strains, locus YAR019C, strain CDC15, hits give low values): 0.981 | normalized growth (S. cerevisiae deletion strains, locus YBL105C, strain PKC1, hits give low values): 0.971 | normalized growth (S. cerevisiae deletion strains, locus YBR135W, strain CKS1, hits give low values): 0.974 | normalized growth (S. cerevisiae deletion strains, locus YBR136W, strain MEC1, hits give low values): 0.978 | normalized growth (S. cerevisiae deletion strains, locus YBR160W, strain CDC28, hits give low values): 0.979 | normalized growth (S. cerevisiae deletion strains, locus YDL017W, strain CDC7, hits give low values): 0.982 | normalized growth (S. cerevisiae deletion strains, locus YDL028C, strain MPS1, hits give low values): 0.989 | normalized growth [4]: 0.988 | normalized growth (S. cerevisiae deletion strains, locus YDL108W, strain KIN28, hits give low values): 0.982 | normalized growth (S. cerevisiae deletion strains, locus YDL132W, strain cdc53, hits give low values): 0.978 | normalized growth (S. cerevisiae deletion strains, locus YDL214C, strain PRR2, hits give low values): 0.958 | normalized growth (S. cerevisiae deletion strains, locus YDR052C, strain DBF4, hits give low values): 0.985 | normalized growth (S. cerevisiae deletion strains, locus YDR054C, strain cdc34, hits give low values): 0.956 | normalized growth (S. cerevisiae deletion strains, locus YDR226W, strain ADK1, hits give low values): 0.982 | normalized growth (S. cerevisiae deletion strains, locus YDR477W, strain SNF1, hits give low values): 0.968 | normalized growth (S. cerevisiae deletion strains, locus YER123W, strain YCK3, hits give low values): 0.966 | normalized growth (S. cerevisiae deletion strains, locus YER133W, strain GLC7, hits give low values): 0.982 | normalized growth (S. cerevisiae deletion strains, locus YFL009W, strain cdc4, hits give low values): 0.98 | normalized growth (S. cerevisiae deletion strains, locus YFL029C, strain CAK1, hits give low values): 0.977 | normalized growth (S. cerevisiae deletion strains, locus YFR003C, strain YPI1, hits give low values): 0.984 | normalized growth (S. cerevisiae deletion strains, locus YFR019W, strain FAB1, hits give low values): 0.973 | normalized growth (S. cerevisiae deletion strains, locus YFR028C, strain CDC14, hits give low values): 0.978 | normalized growth (S. cerevisiae deletion strains, locus YGR040W, strain KSS1, hits give low values): 0.958 | normalized growth (S. cerevisiae deletion strains, locus YGR052W, strain FMP48, hits give low values): 1.06 | normalized growth (S. cerevisiae deletion strains, locus YGR092W, strain DBF2, hits give low values): 0.935 | normalized growth [9]: 0.97 | normalized growth (S. cerevisiae deletion strains, locus YHR079C, strain IRE1, hits give low values): 0.954 | normalized growth (S. cerevisiae deletion strains, locus YHR082C, strain KSP1, hits give low values): 1.01 | normalized growth (S. cerevisiae deletion strains, locus YHR205W, strain SCH9, hits give low values): 0.962 | normalized growth (S. cerevisiae deletion strains, locus YIL147C, strain SLN1, hits give low values): 0.986 | normalized growth (S. cerevisiae deletion strains, locus YJL095W, strain BCK1, hits give low values): 0.978 | normalized growth (S. cerevisiae deletion strains, locus YJL128C, strain PBS2, hits give low values): 0.946 | normalized growth (S. cerevisiae deletion strains, locus YJL157C, strain FAR1, hits give low values): 0.943 | normalized growth (S. cerevisiae deletion strains, locus YJR016C, strain ILV3, hits give low values): 0.984 | normalized growth (S. cerevisiae deletion strains, locus YJR066W, strain TOR1 (second series), hits give low values): 0.933 | normalized growth (S. cerevisiae deletion strains, locus YJR066W, strain TOR1, hits give low values): 0.999 | normalized growth (S. cerevisiae deletion strains, locus YKL048C, strain ELM1, hits give low values): 0.949 | normalized growth (S. cerevisiae deletion strains, locus YKL067W, strain YNK1, hits give low values): 0.97 | normalized growth (S. cerevisiae deletion strains, locus YKL101W, strain HSL1, hits give low values): 0.947 | normalized growth (S. cerevisiae deletion strains, locus YKL193C, strain SDS22, hits give low values): 0.983 | normalized growth (S. cerevisiae deletion strains, locus YKL203C, strain TOR2, hits give low values): 1.01 | normalized growth (S. cerevisiae deletion strains, locus YLR113W, strain HOG1, hits give low values): 0.904 | normalized growth (S. cerevisiae deletion strains, locus YLR133W, strain CKI1, hits give low values): 0.941 | normalized growth (S. cerevisiae deletion strains, locus YLR403W, strain SFP1, hits give low values): 0.937 | normalized growth (S. cerevisiae deletion strains, locus YML070W, strain DAK1, hits give low values): 0.94 | normalized growth (S. cerevisiae deletion strains, locus YMR001C, strain CDC5, hits give low values): 0.985 | normalized growth (S. cerevisiae deletion strains, locus YMR205C, strain PFK2 (second series), hits give low values): 0.978 | normalized growth (S. cerevisiae deletion strains, locus YMR277W, strain FCP1, hits give low values): 0.991 | normalized growth (S. cerevisiae deletion strains, locus YNL006W, strain LST8, hits give low values): 1 | normalized growth (S. cerevisiae deletion strains, locus YNL020C, strain ARK1, hits give low values): 0.941 | normalized growth (S. cerevisiae deletion strains, locus YNL161W, strain CBK1, hits give low values): 0.975 | normalized growth (S. cerevisiae deletion strains, locus YNL183C, strain NPR1, hits give low values): 0.986 | normalized growth (S. cerevisiae deletion strains, locus YNL207W, strain RIO2, hits give low values): 0.973 | normalized growth (S. cerevisiae deletion strains, locus YNL222W, strain SSU72, hits give low values): 0.974 | normalized growth (S. cerevisiae deletion strains, locus YNL307C, strain MCK1 (second series), hits give low values): 0.939 | normalized growth (S. cerevisiae deletion strains, locus YOL078W, strain AVO1, hits give low values): 0.986 | normalized growth (S. cerevisiae deletion strains, locus YOL136C, strain PFK27, hits give low values): 0.938 | normalized growth (S. cerevisiae deletion strains, locus YOR061W, strain CKA2, hits give low values): 0.99 | normalized growth (S. cerevisiae deletion strains, locus YOR119C, strain RIO1, hits give low values): 1.01 | normalized growth (S. cerevisiae deletion strains, locus YOR231W, strain MKK1, hits give low values): 0.912 | normalized growth (S. cerevisiae deletion strains, locus YOR329C, strain SCD5, hits give low values): 0.984 | normalized growth (S. cerevisiae deletion strains, locus YPL031C, strain PHO85, hits give low values): 0.96 | normalized growth (S. cerevisiae deletion strains, locus YPL153C, strain RAD53, hits give low values): 0.954 | normalized growth (S. cerevisiae deletion strains, locus YPL204W, strain HRR25, hits give low values): 0.943 | normalized growth (S. cerevisiae deletion strains, locus YPL209C, strain IPL1, hits give low values): 0.979 | normalized growth (S. cerevisiae deletion strains, locus YPL256C, strain CLN2, hits give low values): 0.908 | normalized growth (S. cerevisiae deletion strains, locus YPR025C, strain CCL1, hits give low values): 0.979 | normalized growth (S. cerevisiae deletion strains, locus YPR106W, strain ISR1, hits give low values): 0.965 | normalized growth (S. cerevisiae deletion strains, locus YPR111W, strain DBF20, hits give low values): 0.962 | normalized growth (S. cerevisiae deletion strains, strain NNK1, hits give low values): 0.971 | normalized growth (S. cerevisiae deletion strains, strain TSCII, hits give low values): 0.982

Reference: PubChem BioAssay AID1159580 (chemical genetic matrix, 2015)
